Compound activity deposited in PubChem by Broad Institute.
aSyn 5UTR inh – MLPCN primary screen, SNCA 5' untranslated region; 300,000 tested, 0.82% active; alpha-synuclein 5'UTR reporter, inhibitor activity; inhibition, % (tested at 7.5 µM); in the data active = inhibition above about 60%;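 note: H4 neuroglioblastoma cells stably carrying SNCA 5'UTR luciferase fusion; 0% = DMSO wells and 100% = positive control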
Shn3 inh set2 – Schnurri-3 reporter inhibition in Clone20 osteoblasts | Clone20 osteoblast Shn3 3'UTR firefly luciferase, 24 h | inhibition, % at 12.5 µM | 360,000 tested, 0.52% active;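 active = mean inhibition of at least 75% with every replicate also reaching 75%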;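 note: 0% = median of neutral control wells and 100% = pilot-screen positive control compound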
PAX8 reporter – lowers PAX8-driven luciferase in RMG-I cells; 360,000 tested, 1.2% active; RMG-I TPO-luciferase reporter, SteadyGlo, 24 h; inhibition, % at 12.6 µM;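 active = mean replicate inhibition at least 60% with every replicate also reaching 60%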;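 note: luciferase light reporting Pax8 driven TPO promoter activity; plate controls were median of neutral control wells for no effect and mitoxantrone controls for full effect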
TRPM1 prom inh – inhibitors of MITF-driven TRPM1 promoter in melanoma cells; SK-MEL-5 TRPM1 promoter luciferase, 24 h; AID 488899; 330,000 tested, 0.83% active; inhibition, % at 12.5 µM;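 active = mean inhibition across replicates of 60% or more, whatever share of single replicates reaches that level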
LMP1 NFkB inh – inhibitors of Epstein-Barr LMP1-induced NF-kappaB reporter; LMP1-induced NF-kappaB luciferase reporter cells, luminescence; inhibition, % at 12.5 µM; 350,000 tested, 0.69% active; in the data active = inhibition above about 41%;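 note: 0% = neutral control wells and 100% = reference inhibitor control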
Active calls of the source: *; u = inconclusive; x = no result shown. This is a sample that favours compounds with a hit; in the whole collection about 2.1% have one here.

SMILES | aSyn 5UTR inh | Shn3 inh set2 | PAX8 reporter | TRPM1 prom inh | LMP1 NFkB inh
Cc1cc(C)c2sc(N(CCCN(C)C)C(=O)c3ccc(S(=O)(=O)N(C)Cc4ccccc4)cc3)nc2c1 | 8.1 | 5.1 | 22.0 | 56.7 | -4.4
O=C(NCCCN1CCOCC1)c1ccc(Br)cc1 | -8.6 | -26.3 | x | -12.6 | -8.2
COc1ccc(CNC[C@@H](CCCCN(C)Cc2ccc(OC)cc2)N2C[C@H](c3ccccc3)N(CCc3ccc(Cl)c(Cl)c3)C(=O)C2=O)cc1 | 92.2* | 94.9* | x | 96.3* | 88.8*
CCC(=O)OC1c2ccccc2C(=O)N1Cc1ccccc1 (stereo not drawn) | -0.3 | -10.3 | 2.5 | -12.6 | 87.1*
CC(C)(C)c1cc(CCC(=O)NCCc2ccccn2)cc(C(C)(C)C)c1O | -6.7 | 10.6 | 3.2 | -1.6 | -11.3
NS(=O)(=O)c1ccc(S(=O)(=O)N(CCc2ccccc2)Cc2ccccn2)cc1 | 13.7 | 5.9 | -1.6 | 4.2 | -1.9
CC(=O)Nc1ccc(S(=O)(=O)N2c3ccc(F)cc3CCC2C)cc1 (stereo not drawn) | 7.3 | x | 18.4 | 4.8 | -4.2
O=C1C(Cl)=C(N2CCCCC2)C(=O)C(Cl)=C1c1cnc(N2CCCCC2)s1 | -36.3 | 7.8 | x | 101.2* | 17.7
Cn1cc(/C=C/C(=O)c2ccccc2)c2ccccc21 | 8.7 | -102.7 | -57.3 | -7.2 | -11.9
Oc1cccc(/C=N/NC(=S)NCCN2CCOCC2)c1O | -7.1 | 80.8 | 11.4 | 12.9 | 48.4*
COC(=O)C1=CC(=O)N2CCN=C2S1 | x | x | -2.2 | x | x
CN1c2ccc(C3=CCCCC3)cc2[C@H]2[C@H](CCN2C(=O)C2CCC2)[C@@H]1CO | x | x | 69.2* | x | x
CCOc1ccc(NC(=O)Nc2cc(OCC(F)(F)F)cc(OCC(F)(F)F)c2)cc1 | 0.5 | 63.8 | 87.2* | 24.6 | -0.2
Cc1cc(=O)[nH]c(SCC(=O)Nc2ccc(S(=O)(=O)N3CCOCC3)cc2)n1 | 16.5 | -2.5 | x | -0.8 | -10.1
O=C(Cn1cc(C(=O)c2ccco2)c2ccccc21)Nc1ccccc1F | -20.1 | 89.0* | -3.3 | 11.6 | 15.1
Cc1nnc(N2CCCC(C(=O)NCc3ccc(OC(C)C)cc3)C2)c2nn(-c3ccccc3)c(C)c12 (stereo not drawn) | -29.6 | 19.8 | 73.1* | 47.4 | 13.6
Cc1cccc(-c2nnc3n2N=C(c2ccc(Br)cc2)CS3)c1 | 16.8 | x | x | x | x
COCC(=O)N(C)c1nnc(-c2ccc([N+](=O)[O-])cc2)s1 | -21.7 | -10.7 | x | -24.1 | 4.0
CC1OC(CC(=O)O)CC2=C1C(=O)c1c(O)cccc1C2=O (stereo not drawn) | x | 99.1* | 130.3* | 113.0* | 88.1*
O=C(N/C(=C/c1ccc(Br)cc1)C(=O)N1CCOCC1)c1ccc(Br)o1 | 2.1 | -1.7 | 12.7 | -8.1 | 60.6*
CCN(CC)S(=O)(=O)c1ccc(N2CCOCC2)c(NC(=O)c2cccc3ccccc23)c1 | 0.9 | 17.4 | 16.1 | 9.8 | -2.8
COCCN(C(=O)CCl)C(C(=O)NC1CCCCC1)c1ccccc1C (stereo not drawn) | -29.5 | 14.0 | 30.5 | 78.4* | 9.1
Cc1ccc(-c2nn(-c3ccccc3)cc2C(=O)N2CCOCC2)cc1 | 2.7 | -2.7 | 0.1 | -28.6 | -9.6
COc1ccc(C(=O)/C=C/Nc2ccc(S(=O)(=O)Nc3cccc(C(C)=O)c3)cc2)cc1 | -11.6 | u | -8.1 | 14.8 | 5.7
Cc1cc(NC(c2ccc(Cl)cc2)c2ccc3cccnc3c2O)no1 (stereo not drawn) | 84.9* | 88.7* | x | 77.6* | 69.6*
SMILES | aSyn 5UTR inh | Shn3 inh set2 | PAX8 reporter | TRPM1 prom inh | LMP1 NFkB inh
O=C(CN(c1cccc(C(F)(F)F)c1)S(=O)(=O)c1ccc(Cl)c([N+](=O)[O-])c1)NCc1ccccc1 | 9.2 | 22.3 | 27.5 | 12.3 | -4.8
CCSc1nnc2ccc(-c3ccc(OC)c(OC)c3)nn12 | 61.7* | -2.5 | -24.0 | -7.8 | 0.4
CC1(Oc2ccc3ccccc3c2)CCN(Cc2cccn2-c2nccs2)C1 (stereo not drawn) | x | 9.7 | 10.5 | x | x
Nc1nc(Cl)cc(NCCc2ccc(O)cc2)n1 | -1.2 | 21.2 | -4.5 | 15.5 | 24.7
CCCC(=O)NC(NC(=S)Nc1ccc(S(N)(=O)=O)cc1)C(Cl)(Cl)Cl (stereo not drawn) | -18.6 | 10.1 | x | 5.0 | 0.3
COc1cccc(C#Cc2ccc([C@@H]3[C@@H](C#N)N(C(=O)C4CCCCC4)[C@H]3CO)cc2)c1 | x | x | 77.2* | x | x
COc1cc(C(=O)Nc2ccc3c(c2)CCN3C(C)=O)cc(OC)c1OC | 96.9* | 16.4 | 6.3 | 10.5 | 10.1
